# Read-outs that look alike come from different tables or passages of the source.
# How the values were obtained:
# [1] = system: TGFBR1; details: read-out: apparent Kd, n = 1
# [2] = system: TNK1; details: read-out: apparent Kd, n = 1
# [3] = compound concentrations:100 nM and 1000 nM (sheet 'Lestaurtinib' of Supplementary Table 1),run:Lestaurtinib_02364_R3,Plate:MR002
# [4] = compound concentrations:100 nM and 1000 nM (sheet 'Lestaurtinib' of Supplementary Table 1),run:Lestaurtinib_02367_R2,Plate:MR003
substance,measurement,setting,value
Lestaurtinib,potency estimated from few doses,[1]; [3],1.63 µM
same,potency estimated from few doses,[1]; [4],1.9 µM
same,potency estimated from few doses,"[1]; compound concentrations:100 nM and 1000 nM (sheet 'Lestaurtinib' of Supplementary Table 1),run:Lestaurtinib_02367_R3,Plate:MR003",2.07 µM
same,potency estimated from few doses,"[1]; compound concentrations:100 nM and 1000 nM (sheet 'Lestaurtinib' of Supplementary Table 1),run:Lestaurtinib_02381_R1,Plate:MR004",2.08 µM
same,potency estimated from few doses,"[1]; compound concentrations:100 nM and 1000 nM (sheet 'Lestaurtinib' of Supplementary Table 1),run:Lestaurtinib_02407_R1,Plate:MR005",2.02 µM
same,potency estimated from few doses,"[1]; compound concentrations:100 nM and 1000 nM (sheet 'Lestaurtinib' of Supplementary Table 1),run:Lestaurtinib_02422_R1,Plate:MR006",0.964 µM
same,potency estimated from few doses,"[1]; compound concentrations:100 nM and 1000 nM (sheet 'Lestaurtinib' of Supplementary Table 1),run:Lestaurtinib_02437_R2,Plate:MR007",1.79 µM
same,potency estimated from few doses,"[1]; compound concentrations:100 nM and 1000 nM (sheet 'Lestaurtinib' of Supplementary Table 1),run:Lestaurtinib_02437_R3,Plate:MR007",0.176 µM
same,potency estimated from few doses,"[1]; compound concentrations:100 nM and 1000 nM (sheet 'Lestaurtinib' of Supplementary Table 1),run:Lestaurtinib_02438_R2,Plate:MR008",1.42 µM
same,potency estimated from few doses,"[1]; compound concentrations:100 nM and 1000 nM (sheet 'Lestaurtinib' of Supplementary Table 1),run:Lestaurtinib_02438_R3,Plate:MR008",1.58 µM
same,potency estimated from few doses,"[1]; compound concentrations:100 nM and 1000 nM (sheet 'Lestaurtinib' of Supplementary Table 1),run:Lestaurtinib_02443_R3,Plate:MR009",1.32 µM
same,potency estimated from few doses,"[1]; compound concentrations:100 nM and 1000 nM (sheet 'Lestaurtinib' of Supplementary Table 1),run:Lestaurtinib_02473_R3,Plate:MR010",1.75 µM
same,potency estimated from few doses,"[1]; compound concentrations:100 nM and 1000 nM (sheet 'Lestaurtinib' of Supplementary Table 1),run:Lestaurtinib_02482_R3,Plate:MR011",1.76 µM
same,potency estimated from few doses,"[1]; compound concentrations:100 nM and 1000 nM (sheet 'Lestaurtinib' of Supplementary Table 1),run:Lestaurtinib_02487_R2,Plate:MR012",1.4 µM
same,potency estimated from few doses,"[1]; compound concentrations:100 nM and 1000 nM (sheet 'Lestaurtinib' of Supplementary Table 1),run:Lestaurtinib_02496_R1,Plate:MR013",1.53 µM
same,potency estimated from few doses,"[1]; compound concentrations:100 nM and 1000 nM (sheet 'Lestaurtinib' of Supplementary Table 1),run:Lestaurtinib_02496_R2,Plate:MR013",1.83 µM
same,potency estimated from few doses,"[1]; compound concentrations:100 nM and 1000 nM (sheet 'Lestaurtinib' of Supplementary Table 1),run:Lestaurtinib_02566_R1,Plate:MR014",0.827 µM
same,potency estimated from few doses,"[1]; compound concentrations:100 nM and 1000 nM (sheet 'Lestaurtinib' of Supplementary Table 1),run:Lestaurtinib_02566_R2,Plate:MR014",1.31 µM
same,potency estimated from few doses,"[1]; compound concentrations:100 nM and 1000 nM (sheet 'Lestaurtinib' of Supplementary Table 1),run:Lestaurtinib_02566_R3,Plate:MR014",1.34 µM
same,potency estimated from few doses,"[1]; compound concentrations:100 nM and 1000 nM (sheet 'Lestaurtinib' of Supplementary Table 1),run:Lestaurtinib_02577_R3,Plate:MR016",1.82 µM
same,potency estimated from few doses,"[1]; compound concentrations:100 nM and 1000 nM (sheet 'Lestaurtinib' of Supplementary Table 1),run:Lestaurtinib_02584_R3,Plate:MR017",1.58 µM
same,potency estimated from few doses,"[1]; compound concentrations:100 nM and 1000 nM (sheet 'Lestaurtinib' of Supplementary Table 1),run:Lestaurtinib_02606_R1,Plate:MR019",2.21 µM
same,potency estimated from few doses,"[1]; compound concentrations:100 nM and 1000 nM (sheet 'Lestaurtinib' of Supplementary Table 1),run:Lestaurtinib_02606_R2,Plate:MR019",2.08 µM
same,potency estimated from few doses,"[1]; compound concentrations:100 nM and 1000 nM (sheet 'Lestaurtinib' of Supplementary Table 1),run:Lestaurtinib_02741_R3,Plate:MR023",1.35 µM
same,potency estimated from few doses,"[1]; compound concentrations:100 nM and 1000 nM (sheet 'Lestaurtinib' of Supplementary Table 1),run:Lestaurtinib_02748_R1,Plate:MR024",1.42 µM
same,potency estimated from few doses,"[1]; compound concentrations:100 nM and 1000 nM (sheet 'Lestaurtinib' of Supplementary Table 1),run:Lestaurtinib_02748_R3,Plate:MR024",1.75 µM
same,potency estimated from few doses,"[1]; compound concentrations:100 nM and 1000 nM (sheet 'Lestaurtinib' of Supplementary Table 1),run:Lestaurtinib_02752_R2,Plate:MR025",1.6 µM
same,potency estimated from few doses,"[1]; compound concentrations:100 nM and 1000 nM (sheet 'Lestaurtinib' of Supplementary Table 1),run:Lestaurtinib_02765_R2,Plate:MR026",2.02 µM
same,potency estimated from few doses,"[1]; compound concentrations:100 nM and 1000 nM (sheet 'Lestaurtinib' of Supplementary Table 1),run:Lestaurtinib_02766_R1,Plate:MR027",1.36 µM
same,potency estimated from few doses,"[1]; compound concentrations:100 nM and 1000 nM (sheet 'Lestaurtinib' of Supplementary Table 1),run:Lestaurtinib_02766_R3,Plate:MR027",1.57 µM
same,potency estimated from few doses,"[1]; compound concentrations:100 nM and 1000 nM (sheet 'Lestaurtinib' of Supplementary Table 1),run:Lestaurtinib_02802_R1,Plate:MR029",1.54 µM
same,potency estimated from few doses,"[1]; compound concentrations:100 nM and 1000 nM (sheet 'Lestaurtinib' of Supplementary Table 1),run:Lestaurtinib_02896_R3,Plate:MR030",0.95 µM
same,potency estimated from few doses,"[1]; compound concentrations:100 nM and 1000 nM (sheet 'Lestaurtinib' of Supplementary Table 1),run:Lestaurtinib_03172_R1,Plate:MR031",1.54 µM
same,potency estimated from few doses,"[1]; compound concentrations:100 nM and 1000 nM (sheet 'Lestaurtinib' of Supplementary Table 1),run:Lestaurtinib_03172_R3,Plate:MR031",1.58 µM
same,potency estimated from few doses,"[1]; compound concentrations:100 nM and 1000 nM (sheet 'Lestaurtinib' of Supplementary Table 1),run:Lestaurtinib_03252_R1,Plate:MR032",1.33 µM
same,potency estimated from few doses,"[1]; compound concentrations:100 nM and 1000 nM (sheet 'Lestaurtinib' of Supplementary Table 1),run:Lestaurtinib_03252_R2,Plate:MR032",1.59 µM
same,potency estimated from few doses,"[2]; compound concentrations:100 nM and 1000 nM (sheet 'Lestaurtinib' of Supplementary Table 1),run:Lestaurtinib_02339_R1,Plate:MR001",0.22 µM
same,potency estimated from few doses,"[2]; compound concentrations:100 nM and 1000 nM (sheet 'Lestaurtinib' of Supplementary Table 1),run:Lestaurtinib_02339_R2,Plate:MR001",0.0935 µM
same,potency estimated from few doses,"[2]; compound concentrations:100 nM and 1000 nM (sheet 'Lestaurtinib' of Supplementary Table 1),run:Lestaurtinib_02339_R3,Plate:MR001",0.256 µM
same,potency estimated from few doses,"[2]; compound concentrations:100 nM and 1000 nM (sheet 'Lestaurtinib' of Supplementary Table 1),run:Lestaurtinib_02364_R2,Plate:MR002",0.213 µM
same,potency estimated from few doses,[2]; [3],0.19 µM
same,potency estimated from few doses,"[2]; compound concentrations:100 nM and 1000 nM (sheet 'Lestaurtinib' of Supplementary Table 1),run:Lestaurtinib_02367_R1,Plate:MR003",0.191 µM
same,potency estimated from few doses,[2]; [4],0.208 µM
same,potency estimated from few doses,"[2]; compound concentrations:100 nM and 1000 nM (sheet 'Lestaurtinib' of Supplementary Table 1),run:Lestaurtinib_02407_R3,Plate:MR005",0.213 µM
same,potency estimated from few doses,"[2]; compound concentrations:100 nM and 1000 nM (sheet 'Lestaurtinib' of Supplementary Table 1),run:Lestaurtinib_02422_R3,Plate:MR006",0.075 µM
